± gives the standard deviation.

Our source for the NF-kB reporter and IRF reporter values is the supplement of paper PMC10646978.

The test system of the first test is RAW-Dual (murine macrophage reporter line). The test can be described thus: NF-kB reporter (SEAP) activity fold change vs agonist alone; higher = enhanced NF-kB activity. The following applies: modulator concentration 10 µM; agonist: MPLA […]. The procedure, abridged: (§1)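 Compound reached 10 μM final in each well by pin transfer, onto RAW-Dual murine macrophage reporter cells seeded at 50 000 per well in 384-well plates. After 1 hour at 37 °C, the cells were stimulated overnight with a PRR agonist. SEAP in the supernatant was read with QUANTI-Blue at 620 nm absorbance for NF-κB, and Lucia luciferase was read with QUANTI-Luc luminescence for IRF. Each signal was turned into fold change against the mean agonist-only control on the same plate, and two replicate plates were averaged with propagated errors.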
For the compound `COC(=O)C1=CN(CC2CCCO2)C=C(C(=O)OC)C1c1cccc(Cl)c1` (stereo not given), the NF-kB reporter is 0.83 ± 0.072.

With `O=C(NCCOc1cccc2cccnc12)c1c(F)cccc1F`, the NF-kB reporter stood at 0.859 ± 0.049.

With `CCOC(=O)C(C)N(c1ccc(OC)cc1)S(C)(=O)=O` (stereo not given), the NF-kB reporter was 0.905 ± 0.053.

Consider `CN1C(C(=O)Nc2ccccn2)=C(O)c2ccccc2S1(=O)=O`, for which the NF-kB reporter worked out at 1.11 ± 0.097.

Regarding `Cc1nc(Nc2ncc(C(=O)Nc3c(C)cccc3Cl)s2)cc(N2CCN(CCO)CC2)n1.Cl`, the NF-kB reporter came out at 1.06 ± 0.067.

Regarding `O=S(=O)(Oc1cccc2ccccc12)c1ccc(F)cc1`, the NF-kB reporter is 1.12 ± 0.1.

Take `O=S(=O)(c1cccc2ccccc12)n1cnc2ccccc21`: the NF-kB reporter is 0.998 ± 0.1.

With `O=C(NCC1CCCN1c1nccs1)C1CC1` (stereo not given), the NF-kB reporter was 1.13 ± 0.084.

Take `O=[N+]([O-])c1cc2c(cc1C=Nc1ccc(O)cc1)OCO2`: the NF-kB reporter came to 1.27 ± 0.11.

On to `COc1ccc(Cl)cc1C(=O)NCCc1ccc(S(=O)(=O)NC(=O)NC2CCCCC2)cc1`, for which the NF-kB reporter was found to be 0.987 ± 0.09.

On to `O=C(NC(=S)NNc1ccccc1)c1cc2ccccc2oc1=O`, for which the NF-kB reporter was 1.03 ± 0.11.

`COC(=O)C1=C(C)N(C)C(C)=C(C(=O)OC)C1c1cccc(C(F)(F)F)c1`: the NF-kB reporter amounted to 0.955 ± 0.082.

In the case of `CN(C)CCCN1c2ccccc2CCc2ccccc21.Cl`, the NF-kB reporter came to 1.2 ± 0.07.

As to `O=C(Nc1nc2ccccc2n1CCN1CCOCC1)C1CCCCC1`, the NF-kB reporter was determined as 0.933 ± 0.068.

Take `COc1ccc(S(=O)(=O)N(CC(=O)Nc2ccccc2F)c2ccc(C)cc2)cc1OC`: the NF-kB reporter came out at 0.933 ± 0.059.

Consider `Cc1ccccc1C(=O)N(Cc1cccnc1)c1nc2c(F)cccc2s1`, for which the NF-kB reporter amounted to 0.645 ± 0.038.

As for `O=C(NN=Cc1cccc(Cl)c1Cl)c1cc(O)cc(O)c1`, the NF-kB reporter was 1.07 ± 0.1.

On to `CC(=O)c1c(C(C)=O)c(C)n(-c2ccccc2N)c1C`, for which the NF-kB reporter was 1.01 ± 0.1.

Take `O=C(NC1CC(=O)N(c2ccc(F)cc2)C1)c1ccc(Cl)cc1` (stereo not given): the NF-kB reporter was 0.877 ± 0.039.

As to `O=C(CN(CCc1ccccc1)S(=O)(=O)c1ccc(Cl)cc1)NCc1ccncc1`, the NF-kB reporter is 0.941 ± 0.12.

With `N#Cc1c(NC(NC(=O)c2cccs2)C(Cl)(Cl)Cl)sc2c1CCCC2` (stereo not given), the NF-kB reporter was 0.878 ± 0.1.

For the compound `O=C(Nc1nc(CC(=O)N2CCc3ccccc3C2)cs1)c1ccc(Cl)cc1`, the NF-kB reporter was determined as 0.845 ± 0.047.

In the case of `COC(=O)C1=C(C)N(Cc2ccccc2)C(=O)C1=Cc1ccc(C)cc1`, the NF-kB reporter came out at 0.749 ± 0.069.

For `O=C(Nc1ccc([N+](=O)[O-])cc1Cl)c1cc(Cl)ccc1O` [Prestw-40], the NF-kB reporter was found to be 0.938 ± 0.068.

With `CC(=O)Nc1ccc(S(=O)(=O)N2CCC(Oc3cc(C)nc(C)n3)C2)cc1` (stereo not given), the NF-kB reporter was determined as 1.04 ± 0.092.

With `Cc1cc(-c2ccc(N=Cc3ccc(Cl)c([N+](=O)[O-])c3)c(C)c2)ccc1N=Cc1ccc(Cl)c([N+](=O)[O-])c1`, the NF-kB reporter amounted to 1.02 ± 0.065.

Take `COc1ccc(C(=O)C=Cc2cc(OC)c(OC)c(OC)c2)c(O)c1`: the NF-kB reporter turned out to be 0.273 ± 0.026.

As to `COc1cc(-c2nnc(SCc3ccc([N+](=O)[O-])cc3)n2-c2ccccc2)cc(OC)c1OC`, the NF-kB reporter came out at 0.994 ± 0.074.

On to `CCN(CC)c1ccc2cc(-c3nnc(NCc4ccccc4)s3)c(=O)oc2c1`, for which the NF-kB reporter came to 0.912 ± 0.07.

In the case of `Cc1cc(C)nc(NS(=O)(=O)c2ccc(NC(=O)C=Cc3cccc4ccccc34)cc2)n1`, the NF-kB reporter was 1.17 ± 0.091.

Consider `COc1cc(C=C2SC(=S)NC2=O)ccc1OCCC(C)C`, for which the NF-kB reporter came to 1.09 ± 0.11.

With `Cc1[nH]c(/C=C2\C(=O)Nc3ccccc32)c(C)c1CCC(=O)O`, the NF-kB reporter turned out to be 0.812 ± 0.048.

On to `Cc1cc(C)n(N=Cc2c[nH]c3ccccc23)c(=O)c1C#N`, for which the NF-kB reporter amounted to 1.02 ± 0.096.

For `CC(=O)c1ccc(NC(=O)CSc2ccc(-c3ccc4c(c3)OCO4)nn2)cc1`, the NF-kB reporter worked out at 0.981 ± 0.11.

Consider `CN(C)CC#CCNC(=O)Nc1ccc(C(F)(F)F)cc1`, for which the NF-kB reporter was 0.874 ± 0.058.

In the case of `O=C(CCc1csc(NC(=O)c2ccco2)n1)Nc1ccc(Cl)cc1`, the NF-kB reporter came out at 0.973 ± 0.097.

For the compound `COc1cccc2c1C(=O)c1c(O)c3c(c(O)c1C2=O)C[C@@](O)(C(=O)CO)C[C@@H]3O[C@H]1C[C@H](N)[C@@H](O)[C@H](C)O1.Cl`, the NF-kB reporter came out at 0.0992 ± 0.0043.

For the compound `COc1ccc([C@@H]2Sc3ccccc3N(CCN(C)C)C(=O)[C@@H]2OC(C)=O)cc1.Cl`, the NF-kB reporter came out at 1.21 ± 0.064.

Consider `COc1ccc(Cc2nnc(C3CCN(S(C)(=O)=O)CC3)s2)cc1`, for which the NF-kB reporter was found to be 0.93 ± 0.12.

Turning to `CCOc1ccc(OCCCCOc2cccc(C)c2)cc1`, the NF-kB reporter turned out to be 0.932 ± 0.082.

The test system is the same in another test. Nature of the test: IRF reporter (Lucia luciferase) activity fold change vs agonist alone; higher = enhanced IRF activity. The following applies: modulator concentration 10 µM; agonist: 3'3'-cGAMP 10 ug/mL. The procedure, abridged:
as §1
Regarding `COC(=O)C1=CN(CC2CCCO2)C=C(C(=O)OC)C1c1cccc(Cl)c1` (stereo not given), the IRF reporter came to 0.82 ± 0.037.

Turning to `O=C(NCCOc1cccc2cccnc12)c1c(F)cccc1F`, the IRF reporter was 0.961 ± 0.048.

With `CCOC(=O)C(C)N(c1ccc(OC)cc1)S(C)(=O)=O` (stereo not given), the IRF reporter amounted to 1.07 ± 0.053.

With `CN1C(C(=O)Nc2ccccn2)=C(O)c2ccccc2S1(=O)=O`, the IRF reporter turned out to be 0.943 ± 0.056.

As to `Cc1nc(Nc2ncc(C(=O)Nc3c(C)cccc3Cl)s2)cc(N2CCN(CCO)CC2)n1.Cl`, the IRF reporter was determined as 0.976 ± 0.048.

For the compound `O=S(=O)(Oc1cccc2ccccc12)c1ccc(F)cc1`, the IRF reporter came out at 0.789 ± 0.036.

With `O=S(=O)(c1cccc2ccccc12)n1cnc2ccccc21`, the IRF reporter came to 0.944 ± 0.089.

As to `O=C(NCC1CCCN1c1nccs1)C1CC1` (stereo not given), the IRF reporter is 0.973 ± 0.07.

Regarding `O=[N+]([O-])c1cc2c(cc1C=Nc1ccc(O)cc1)OCO2`, the IRF reporter worked out at 0.443 ± 0.011.

On to `COc1ccc(Cl)cc1C(=O)NCCc1ccc(S(=O)(=O)NC(=O)NC2CCCCC2)cc1`, for which the IRF reporter was found to be 1.06 ± 0.052.

Regarding `O=C(NC(=S)NNc1ccccc1)c1cc2ccccc2oc1=O`, the IRF reporter worked out at 0.861 ± 0.022.

Take `COC(=O)C1=C(C)N(C)C(C)=C(C(=O)OC)C1c1cccc(C(F)(F)F)c1`: the IRF reporter is 0.995 ± 0.035.

Consider `CN(C)CCCN1c2ccccc2CCc2ccccc21.Cl`, for which the IRF reporter is 0.737 ± 0.043.

For the compound `O=C(Nc1nc2ccccc2n1CCN1CCOCC1)C1CCCCC1`, the IRF reporter amounted to 1.03 ± 0.039.

As for `COc1ccc(S(=O)(=O)N(CC(=O)Nc2ccccc2F)c2ccc(C)cc2)cc1OC`, the IRF reporter worked out at 0.979 ± 0.024.

As to `Cc1ccccc1C(=O)N(Cc1cccnc1)c1nc2c(F)cccc2s1`, the IRF reporter came to 1.34 ± 0.06.

On to `O=C(NN=Cc1cccc(Cl)c1Cl)c1cc(O)cc(O)c1`, for which the IRF reporter came to 0.934 ± 0.079.

On to `CC(=O)c1c(C(C)=O)c(C)n(-c2ccccc2N)c1C`, for which the IRF reporter is 0.983 ± 0.069.

With `O=C(NC1CC(=O)N(c2ccc(F)cc2)C1)c1ccc(Cl)cc1` (stereo not given), the IRF reporter turned out to be 0.944 ± 0.064.

For the compound `O=C(CN(CCc1ccccc1)S(=O)(=O)c1ccc(Cl)cc1)NCc1ccncc1`, the IRF reporter turned out to be 0.954 ± 0.025.

Consider `N#Cc1c(NC(NC(=O)c2cccs2)C(Cl)(Cl)Cl)sc2c1CCCC2` (stereo not given), for which the IRF reporter is 0.66 ± 0.022.

Turning to `O=C(Nc1nc(CC(=O)N2CCc3ccccc3C2)cs1)c1ccc(Cl)cc1`, the IRF reporter was found to be 1.01 ± 0.056.

As for `COC(=O)C1=C(C)N(Cc2ccccc2)C(=O)C1=Cc1ccc(C)cc1`, the IRF reporter turned out to be 0.4 ± 0.02.

`O=C(Nc1ccc([N+](=O)[O-])cc1Cl)c1cc(Cl)ccc1O` [Prestw-40]: the IRF reporter was 0.873 ± 0.064.

For `CC(=O)Nc1ccc(S(=O)(=O)N2CCC(Oc3cc(C)nc(C)n3)C2)cc1` (stereo not given), the IRF reporter was found to be 0.998 ± 0.08.

For the compound `Cc1cc(-c2ccc(N=Cc3ccc(Cl)c([N+](=O)[O-])c3)c(C)c2)ccc1N=Cc1ccc(Cl)c([N+](=O)[O-])c1`, the IRF reporter worked out at 0.821 ± 0.031.

`COc1ccc(C(=O)C=Cc2cc(OC)c(OC)c(OC)c2)c(O)c1`: the IRF reporter is 0.148 ± 0.014.

For `COc1cc(-c2nnc(SCc3ccc([N+](=O)[O-])cc3)n2-c2ccccc2)cc(OC)c1OC`, the IRF reporter was determined as 1.07 ± 0.067.

Turning to `CCN(CC)c1ccc2cc(-c3nnc(NCc4ccccc4)s3)c(=O)oc2c1`, the IRF reporter worked out at 0.598 ± 0.026.

`Cc1cc(C)nc(NS(=O)(=O)c2ccc(NC(=O)C=Cc3cccc4ccccc34)cc2)n1`: the IRF reporter is 0.248 ± 0.026.

For `COc1cc(C=C2SC(=S)NC2=O)ccc1OCCC(C)C`, the IRF reporter was found to be 1.03 ± 0.047.

In the case of `Cc1[nH]c(/C=C2\C(=O)Nc3ccccc32)c(C)c1CCC(=O)O`, the IRF reporter came out at 0.618 ± 0.021.

Consider `Cc1cc(C)n(N=Cc2c[nH]c3ccccc23)c(=O)c1C#N`, for which the IRF reporter stood at 1.03 ± 0.032.

In the case of `CC(=O)c1ccc(NC(=O)CSc2ccc(-c3ccc4c(c3)OCO4)nn2)cc1`, the IRF reporter is 0.955 ± 0.034.

Turning to `CN(C)CC#CCNC(=O)Nc1ccc(C(F)(F)F)cc1`, the IRF reporter was 0.425 ± 0.016.

For the compound `O=C(CCc1csc(NC(=O)c2ccco2)n1)Nc1ccc(Cl)cc1`, the IRF reporter came to 0.883 ± 0.045.

For the compound `COc1cccc2c1C(=O)c1c(O)c3c(c(O)c1C2=O)C[C@@](O)(C(=O)CO)C[C@@H]3O[C@H]1C[C@H](N)[C@@H](O)[C@H](C)O1.Cl`, the IRF reporter was determined as 0.0174 ± 0.0046.

`COc1ccc([C@@H]2Sc3ccccc3N(CCN(C)C)C(=O)[C@@H]2OC(C)=O)cc1.Cl`: the IRF reporter was 0.969 ± 0.15.

With `COc1ccc(Cc2nnc(C3CCN(S(C)(=O)=O)CC3)s2)cc1`, the IRF reporter came to 1.06 ± 0.093.

Consider `CCOc1ccc(OCCCCOc2cccc(C)c2)cc1`, for which the IRF reporter was 1 ± 0.051.
